Most compounds without a hit are left out; they make up all but 4.1% or so of the library.
PRMT1 inh – blocks human protein arginine methyltransferase 1 | recombinant PRMT1, activity-based probe fluorescence polarization | inhibition, % at 2.79 µM | Q99873 | hit rate 1.3% among 370,000;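 active = inhibition above about 21% made by adding two undisclosed values, limit read from the data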
rCAG binder – binds r(CAG) RNA repeats; r(CAG) RNA repeat, TO-PRO-1 dye displacement fluorescence; inhibition, % at 3 µM; hit rate 1.3% among 370,000; AID 651821;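 active = inhibition above the plate cutoff, the mean of all test compounds on that plate plus 3 SD, cut at about 35% in these data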;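 note: 0% = DMSO alone and 100% = 100 µM mitoxantrone as full dye displacement; higher means more dye released from RNA so lower well fluorescence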
MBD2 DNA inh – MBD2-methylated oligo binding inhibition; AID 686964; Q9UBB5; inhibition, % at 4.4 µM; TR-FRET, MBD2 binding to methylated oligonucleotide; hit rate 0.31% among 370,000; in the data active = inhibition above about 13%
Target sequence (Q9UBB5 whole entry, looked up): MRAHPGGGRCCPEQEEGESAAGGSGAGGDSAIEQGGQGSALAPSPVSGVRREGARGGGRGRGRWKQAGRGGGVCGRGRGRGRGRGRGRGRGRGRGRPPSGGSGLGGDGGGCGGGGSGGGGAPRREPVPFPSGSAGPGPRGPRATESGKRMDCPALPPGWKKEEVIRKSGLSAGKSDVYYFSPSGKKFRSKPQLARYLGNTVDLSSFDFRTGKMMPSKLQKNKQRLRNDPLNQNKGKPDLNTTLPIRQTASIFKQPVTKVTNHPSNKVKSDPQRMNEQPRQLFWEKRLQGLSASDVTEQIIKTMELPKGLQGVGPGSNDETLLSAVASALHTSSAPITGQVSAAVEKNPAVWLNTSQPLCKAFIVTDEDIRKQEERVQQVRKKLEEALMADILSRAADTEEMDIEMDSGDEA
LEDGF integ inh – blocks HIV-1 LEDGF/p75-dependent DNA integration; TR-FRET IN-LEDGF/p75 DNA integration, Eu/Cy5; inhibition, % at 3.7 µM; hit rate 0.64% among 370,000;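 active = inhibition above the screen-wide mean plus 3 SD, cut at about 13% in these data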;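 note: signal is the Cy5 over europium emission ratio at 671 and 618 nm; 0% = plate median of compound wells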
ABHD5 PLIN5 PPI – blocks binding of human ABHD5 to perilipin-5; Split G. princeps luciferase complementation, luminescence, 4 h; hit rate 0.78% among 360,000; inhibition, % at 4 µM; AID 602281;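 active = inhibition above the mean inhibition across every tested compound plus 3 SD, cut at about 22% in these data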;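 note: 0% = DMSO only wells and the 100% control is not disclosed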
UHRF1 MBD2 ctr – human UHRF1 methylated DNA binding inhibitors; hit rate 0.75% among 370,000; inhibition, % at 4.4 µM; AID 687016; UHRF1 binding to methylated oligo, TR-FRET; in the data active = inhibition above about 21%;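 note: UHRF1 SRA domain binding a hemimethylated CpG hairpin DNA probe; 0% = median of test compound wells and 100% = reference inhibitor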
rCAG binder conf – r(CAG) RNA repeat binding, confirmation. shares compounds with rCAG binder. TO-PRO-1 dye displacement fluorescence. inhibition, % at 3 µM. hit rate 70% among 4,300;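 active = inhibition above a per-plate cutoff, the mean inhibition of sample wells plus 3 SD, cut at about 35% in these data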;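 note: loss of TO-PRO-1 fluorescence as compound displaces dye from 1x1 AA loop RNA; 0% = DMSO only wells and 100% = 100 µM mitoxantrone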
dCAG dye counter – DNA CAG dye complex inhibition counter-screen | shares compounds with rCAG binder | d(CAG) DNA oligo TO-PRO-1 dye displacement, fluorescence | inhibition, % at 3 µM | hit rate 94% among 4,300 | AID 652068;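 active = inhibition above its plate's cutoff, the mean test-well inhibition plus 3 SD, cut at about 4.8% in these data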;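 note: 0% = DNA dye mix with DMSO and 100% = 100 µM mitoxantrone; hits displace the dye from DNA and so lower well fluorescence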
dCAG dye DR – DNA CAG dye complex inhibition, dose response counter-screen; DNA CAG/GTC duplex TO-PRO-1 dye displacement fluorescence; hit rate 20% among 250; shares compounds with rCAG binder; IC50, µM; in the data active = IC50 below about 10 µM
Starred values were filed as active, the others as inactive; i = inactive; · = no result shown.

SMILES	PRMT1 inh	rCAG binder	MBD2 DNA inh	LEDGF integ inh	ABHD5 PLIN5 PPI	UHRF1 MBD2 ctr	rCAG binder conf	dCAG dye counter	others
Cc1onc(-c2ccccc2Cl)c1C(=O)Nc1ccc(S(=O)(=O)Nc2nccs2)cc1	5	41*	-1	-3	-4	3	37*	13*
COC(=O)[C@]12C[C@H](CC(=O)NCc3ccc(OC)c(OC)c3)C(=O)N(Cc3ccc4c(c3)OCO4)C1=C[C@H](C(C)C)O[C@@H]2C1CC1	-6	3	-2	1	·	-1	·	·
C[C@@H]1ON(C)[C@H]2C[C@H]3c4[nH]c5cccc(-c6ccc7c(c6)OCO7)c5c4CCN3C(=O)[C@@H]12	-2	13	-3	2	·	0	·	·
Cc1nc(NS(=O)(=O)c2ccccc2)sc1C(=O)N/N=C/c1ccccc1	0	69*	4	-1	1	-2	43*	11*
COc1ccccc1CCC[C@@H](CCS(=O)(=O)C(C)C)CC1CCCCC1	-1	4	3	-3	·	1	·	·
Cc1ccc(-n2c(N)c(C(=O)N3CCCCC3)sc2=S)cc1	5	-5	7	1	0	1	·	·
COc1cc(Cl)cc(C(c2c(C(=O)O)[nH]c3ccccc23)c2c(C(=O)O)[nH]c3ccccc23)c1O	0	92*	-5	6	-10	-1	73*	38*
O=C(OCC(=O)C12CC3CC(CC(C3)C1)C2)c1ccc(CO)cc1	1	-2	0	-3	5	0	·	·
CC(C)[C@H](Nc1nc(-c2ccccc2)nc2c1oc1ccccc12)C(=O)O	0	58*	6	6	-6	3	42*	11*
Cc1cc2oc(C(=O)Nc3ccc(S(=O)(=O)Nc4nccs4)cc3)cc(=O)c2cc1Cl	2	77*	2	0	5	-1	87*	48*
O=C1/C(=C/c2ccncc2)SC(=S)N1Cc1ccccc1	2	5	-2	-2	16	-1	·	·
COC(=O)c1cc2c(c3c4cc(OC)ccc4n(S(=O)(=O)c4ccc(OC)cc4)c13)C(=O)N(Cc1ccco1)C2	2	21	5	2	·	2	·	·
CC1=Nc2cc(C(=O)O)ccc2Sc2ccc(Br)cc21	2	51*	2	0	0	-1	55*	22*
O=C(Nc1ccc(Cl)cc1)NC1CCCCC1Cc1ccco1 (configuration not stated)	-3	3	-2	0	-7	2	·	·
CCCCOC(=O)Nc1ccc(S(=O)(=O)Nc2nccs2)cc1	-5	8	-5	3	-2	-1	·	·
CCCCNC(=O)C1c2ccccc2OCC(=O)N1Cc1ccco1 (configuration not stated)	0	1	1	-5	3	0	·	·
Cc1ccc(CNC(=O)C(C)OC(=O)c2ccco2)cc1 (configuration not stated)	1	56*	7	3	5	6	2	-1
COC(=O)c1cc2c(c3c4cc(F)ccc4n(S(=O)(=O)c4ccccc4)c13)C(=O)N(C)C2	4	8	-1	-1	·	-2	·	·
O=C(O[C@H]1CC[C@@]23CCCN2C(=O)CCC[C@H]3C1)N1CCCC1	0	·	-4	-2	·	-4	·	·
O=[N+]([O-])c1ccc(O)c(/C=N/NC(=S)Nc2ccc(Cl)cc2Cl)c1	-2	46*	6	2	-2	-1	89*	64*
NNc1nc(Nc2ccc([N+](=O)[O-])cc2)nc(N2CCCCCC2)n1	2	36*	1	2	-1	-2	29	16*
O=C(O)c1cc(S(=O)(=O)N(Cc2ccccc2)c2ccccc2Cl)ccc1Cl	0	33	3	-5	1	-1	·	·

Screening data deposited in PubChem by The Scripps Research Institute Molecular Screening Center.
